Test results taken from the supplement of paper PMC11732987, “Enantioselective OTUD7B fragment discovery through chemoproteomics screening and high-throughput optimisation” (Communications Chemistry, 2025).
Unmarked numbers belong to inactive results.

Experiments:
Test in all cases: log2 ratio of Biotin-Ahx-Ub-VS probe labelling (fragment/DMSO); higher = less target engagement (more negative = stronger competition), active = hit call of the paper (q ≤ 0.05, log2 ratio ≤ -1)
Settings in all cases: compound concentration: 200 uM; treatment time: 3 h
USP19 = target: T1, USP19 (UniProt O94966)
T1 sequence (whole entry): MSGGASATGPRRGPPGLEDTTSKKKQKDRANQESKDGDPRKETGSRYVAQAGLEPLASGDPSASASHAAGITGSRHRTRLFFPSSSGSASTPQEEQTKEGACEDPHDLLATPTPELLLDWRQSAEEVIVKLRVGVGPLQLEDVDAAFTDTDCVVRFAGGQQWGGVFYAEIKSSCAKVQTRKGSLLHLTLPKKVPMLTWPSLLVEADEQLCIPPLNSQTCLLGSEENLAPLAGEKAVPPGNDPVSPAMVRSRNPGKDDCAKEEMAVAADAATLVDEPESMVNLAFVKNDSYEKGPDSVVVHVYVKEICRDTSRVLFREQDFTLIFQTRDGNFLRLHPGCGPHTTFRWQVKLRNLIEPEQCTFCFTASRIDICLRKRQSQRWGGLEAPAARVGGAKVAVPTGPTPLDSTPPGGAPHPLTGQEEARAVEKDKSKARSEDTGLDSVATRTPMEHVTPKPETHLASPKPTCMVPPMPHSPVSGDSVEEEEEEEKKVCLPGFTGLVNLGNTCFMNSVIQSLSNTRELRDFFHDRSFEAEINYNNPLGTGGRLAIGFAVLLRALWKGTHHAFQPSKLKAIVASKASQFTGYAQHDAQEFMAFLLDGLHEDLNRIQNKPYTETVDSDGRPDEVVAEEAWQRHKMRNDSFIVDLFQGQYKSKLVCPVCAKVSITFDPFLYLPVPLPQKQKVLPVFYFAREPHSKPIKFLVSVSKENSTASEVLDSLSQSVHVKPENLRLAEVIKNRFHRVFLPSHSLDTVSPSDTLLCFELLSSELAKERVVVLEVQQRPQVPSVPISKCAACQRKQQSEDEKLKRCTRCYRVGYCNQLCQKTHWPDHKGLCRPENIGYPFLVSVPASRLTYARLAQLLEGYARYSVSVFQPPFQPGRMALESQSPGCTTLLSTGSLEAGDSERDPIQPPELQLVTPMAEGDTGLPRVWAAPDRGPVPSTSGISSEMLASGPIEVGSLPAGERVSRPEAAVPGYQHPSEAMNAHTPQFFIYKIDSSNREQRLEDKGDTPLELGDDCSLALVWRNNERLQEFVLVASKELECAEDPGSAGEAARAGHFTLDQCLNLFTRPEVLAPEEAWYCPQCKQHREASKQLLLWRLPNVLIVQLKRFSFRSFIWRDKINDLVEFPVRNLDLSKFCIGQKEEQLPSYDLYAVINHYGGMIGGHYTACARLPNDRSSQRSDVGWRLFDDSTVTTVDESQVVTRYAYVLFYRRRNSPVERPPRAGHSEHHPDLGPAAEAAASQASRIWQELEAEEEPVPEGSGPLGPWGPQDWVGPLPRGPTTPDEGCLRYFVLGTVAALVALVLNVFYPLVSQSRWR
In short: (§1)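 Each value is an average log2 ratio of fragment to vehicle, tested by unpaired t-test. The underlying Spectronaut label-free quantities were global-median-normalised, and only proteins with ≥2 unique peptides were included. Triplicate HEK293T lysate samples (495 µg) were exposed to fragment at 200 µM or vehicle for 3 h, then to Biotin-Ahx-Ub-VS at 0.5 µM final for 1 h, before NeutrAvidin enrichment of labelled DUBs, LysC and trypsin digestion, and diaPASEF LC-MS/MS.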

USP24 = USP24 (UniProt Q9UPU5)
Chain of USP24 (Q9UPU5 whole entry): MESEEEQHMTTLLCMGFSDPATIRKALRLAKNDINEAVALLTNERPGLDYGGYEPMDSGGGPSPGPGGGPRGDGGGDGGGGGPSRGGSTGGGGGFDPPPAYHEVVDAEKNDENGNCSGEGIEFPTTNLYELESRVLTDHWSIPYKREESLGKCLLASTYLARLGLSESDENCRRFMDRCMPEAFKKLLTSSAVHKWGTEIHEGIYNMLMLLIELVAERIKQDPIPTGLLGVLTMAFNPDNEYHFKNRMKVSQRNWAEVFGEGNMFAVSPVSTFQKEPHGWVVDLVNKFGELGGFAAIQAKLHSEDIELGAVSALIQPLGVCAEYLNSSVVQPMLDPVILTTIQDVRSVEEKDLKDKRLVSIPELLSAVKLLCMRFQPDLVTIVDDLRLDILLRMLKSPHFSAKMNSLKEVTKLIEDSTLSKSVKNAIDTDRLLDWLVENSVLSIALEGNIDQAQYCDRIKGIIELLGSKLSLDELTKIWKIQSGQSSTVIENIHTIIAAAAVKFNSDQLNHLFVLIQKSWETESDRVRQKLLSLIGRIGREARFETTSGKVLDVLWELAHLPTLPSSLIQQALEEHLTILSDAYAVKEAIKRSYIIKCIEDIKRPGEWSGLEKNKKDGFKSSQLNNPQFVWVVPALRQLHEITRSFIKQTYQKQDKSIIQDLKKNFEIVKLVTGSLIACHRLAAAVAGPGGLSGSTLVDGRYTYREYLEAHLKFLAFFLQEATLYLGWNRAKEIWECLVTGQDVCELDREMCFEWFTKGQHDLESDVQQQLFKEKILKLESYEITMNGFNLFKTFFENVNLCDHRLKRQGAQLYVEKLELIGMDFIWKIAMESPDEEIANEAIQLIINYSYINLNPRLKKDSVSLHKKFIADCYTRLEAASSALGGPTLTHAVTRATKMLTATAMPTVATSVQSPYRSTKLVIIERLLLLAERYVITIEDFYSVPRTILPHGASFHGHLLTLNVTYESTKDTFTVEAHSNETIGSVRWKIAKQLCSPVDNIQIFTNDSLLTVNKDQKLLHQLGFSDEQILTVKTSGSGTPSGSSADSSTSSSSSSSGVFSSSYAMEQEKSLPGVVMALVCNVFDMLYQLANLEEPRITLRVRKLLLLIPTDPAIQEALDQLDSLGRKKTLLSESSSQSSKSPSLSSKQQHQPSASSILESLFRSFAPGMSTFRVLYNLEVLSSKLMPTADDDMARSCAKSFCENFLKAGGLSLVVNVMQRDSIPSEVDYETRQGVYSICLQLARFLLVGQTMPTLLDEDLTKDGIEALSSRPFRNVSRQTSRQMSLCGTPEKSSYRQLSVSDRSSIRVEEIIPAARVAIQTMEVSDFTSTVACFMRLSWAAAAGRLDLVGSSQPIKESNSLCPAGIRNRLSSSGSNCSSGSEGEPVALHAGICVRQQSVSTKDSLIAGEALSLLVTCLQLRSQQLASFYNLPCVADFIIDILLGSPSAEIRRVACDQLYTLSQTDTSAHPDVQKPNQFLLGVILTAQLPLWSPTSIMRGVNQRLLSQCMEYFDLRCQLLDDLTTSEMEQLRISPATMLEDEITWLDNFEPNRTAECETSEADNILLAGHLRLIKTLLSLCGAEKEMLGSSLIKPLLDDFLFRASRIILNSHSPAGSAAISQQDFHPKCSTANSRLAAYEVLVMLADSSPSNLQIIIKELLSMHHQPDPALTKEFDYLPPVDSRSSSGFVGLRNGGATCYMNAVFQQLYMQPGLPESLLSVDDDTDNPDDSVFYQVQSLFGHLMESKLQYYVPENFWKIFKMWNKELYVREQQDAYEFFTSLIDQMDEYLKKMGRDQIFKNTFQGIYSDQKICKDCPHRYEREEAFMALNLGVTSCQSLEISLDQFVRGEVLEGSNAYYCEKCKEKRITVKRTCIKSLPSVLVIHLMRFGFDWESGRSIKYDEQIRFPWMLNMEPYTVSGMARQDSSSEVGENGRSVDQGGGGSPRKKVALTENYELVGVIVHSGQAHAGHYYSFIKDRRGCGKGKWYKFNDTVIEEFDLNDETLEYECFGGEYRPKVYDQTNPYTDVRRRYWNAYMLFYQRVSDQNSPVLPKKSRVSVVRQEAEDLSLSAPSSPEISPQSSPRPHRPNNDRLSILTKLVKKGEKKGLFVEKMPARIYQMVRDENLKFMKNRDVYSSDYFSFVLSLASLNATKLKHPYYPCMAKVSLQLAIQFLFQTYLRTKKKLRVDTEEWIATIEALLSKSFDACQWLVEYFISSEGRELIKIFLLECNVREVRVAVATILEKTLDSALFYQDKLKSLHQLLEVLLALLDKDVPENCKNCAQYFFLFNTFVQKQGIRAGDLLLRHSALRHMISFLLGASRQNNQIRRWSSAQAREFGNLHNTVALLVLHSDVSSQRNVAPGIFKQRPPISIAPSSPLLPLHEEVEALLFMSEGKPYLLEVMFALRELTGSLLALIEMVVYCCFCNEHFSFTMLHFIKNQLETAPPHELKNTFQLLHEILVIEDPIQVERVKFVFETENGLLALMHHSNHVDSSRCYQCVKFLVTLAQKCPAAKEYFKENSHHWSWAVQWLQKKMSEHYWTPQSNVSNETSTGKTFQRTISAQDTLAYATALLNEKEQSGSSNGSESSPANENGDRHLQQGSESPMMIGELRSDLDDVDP
In short: as §1

USP25 = target: T2, USP25 (UniProt Q9UHP3)
T2 sequence (whole entry): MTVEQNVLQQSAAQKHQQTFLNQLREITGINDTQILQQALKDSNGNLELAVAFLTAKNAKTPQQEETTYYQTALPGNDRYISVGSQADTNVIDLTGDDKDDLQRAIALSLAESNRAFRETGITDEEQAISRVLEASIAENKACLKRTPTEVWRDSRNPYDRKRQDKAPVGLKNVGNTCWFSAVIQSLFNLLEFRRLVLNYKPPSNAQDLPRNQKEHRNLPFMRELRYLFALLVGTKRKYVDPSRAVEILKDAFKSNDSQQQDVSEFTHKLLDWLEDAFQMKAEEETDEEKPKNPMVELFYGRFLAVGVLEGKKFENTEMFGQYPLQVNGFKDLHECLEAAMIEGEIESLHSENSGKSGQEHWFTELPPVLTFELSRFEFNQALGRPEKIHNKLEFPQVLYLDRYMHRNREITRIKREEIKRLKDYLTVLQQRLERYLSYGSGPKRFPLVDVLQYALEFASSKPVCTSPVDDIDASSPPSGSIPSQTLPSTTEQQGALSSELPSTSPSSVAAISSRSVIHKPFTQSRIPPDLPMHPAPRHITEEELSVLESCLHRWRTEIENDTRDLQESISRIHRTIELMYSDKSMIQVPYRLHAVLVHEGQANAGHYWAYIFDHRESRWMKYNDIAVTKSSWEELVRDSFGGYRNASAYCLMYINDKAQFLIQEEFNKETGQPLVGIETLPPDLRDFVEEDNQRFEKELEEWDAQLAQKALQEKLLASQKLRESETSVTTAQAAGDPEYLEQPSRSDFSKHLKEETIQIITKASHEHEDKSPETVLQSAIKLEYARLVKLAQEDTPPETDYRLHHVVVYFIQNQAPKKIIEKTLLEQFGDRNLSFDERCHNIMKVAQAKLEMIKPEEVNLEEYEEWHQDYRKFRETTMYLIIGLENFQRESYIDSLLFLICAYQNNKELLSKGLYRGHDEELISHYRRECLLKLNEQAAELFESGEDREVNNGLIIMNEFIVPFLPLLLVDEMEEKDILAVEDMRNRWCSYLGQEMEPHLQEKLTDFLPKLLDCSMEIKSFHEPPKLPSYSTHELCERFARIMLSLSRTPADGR
In short: as §1

USP28 = target: T3, USP28 (UniProt Q96RU2)
T3 sequence (whole entry): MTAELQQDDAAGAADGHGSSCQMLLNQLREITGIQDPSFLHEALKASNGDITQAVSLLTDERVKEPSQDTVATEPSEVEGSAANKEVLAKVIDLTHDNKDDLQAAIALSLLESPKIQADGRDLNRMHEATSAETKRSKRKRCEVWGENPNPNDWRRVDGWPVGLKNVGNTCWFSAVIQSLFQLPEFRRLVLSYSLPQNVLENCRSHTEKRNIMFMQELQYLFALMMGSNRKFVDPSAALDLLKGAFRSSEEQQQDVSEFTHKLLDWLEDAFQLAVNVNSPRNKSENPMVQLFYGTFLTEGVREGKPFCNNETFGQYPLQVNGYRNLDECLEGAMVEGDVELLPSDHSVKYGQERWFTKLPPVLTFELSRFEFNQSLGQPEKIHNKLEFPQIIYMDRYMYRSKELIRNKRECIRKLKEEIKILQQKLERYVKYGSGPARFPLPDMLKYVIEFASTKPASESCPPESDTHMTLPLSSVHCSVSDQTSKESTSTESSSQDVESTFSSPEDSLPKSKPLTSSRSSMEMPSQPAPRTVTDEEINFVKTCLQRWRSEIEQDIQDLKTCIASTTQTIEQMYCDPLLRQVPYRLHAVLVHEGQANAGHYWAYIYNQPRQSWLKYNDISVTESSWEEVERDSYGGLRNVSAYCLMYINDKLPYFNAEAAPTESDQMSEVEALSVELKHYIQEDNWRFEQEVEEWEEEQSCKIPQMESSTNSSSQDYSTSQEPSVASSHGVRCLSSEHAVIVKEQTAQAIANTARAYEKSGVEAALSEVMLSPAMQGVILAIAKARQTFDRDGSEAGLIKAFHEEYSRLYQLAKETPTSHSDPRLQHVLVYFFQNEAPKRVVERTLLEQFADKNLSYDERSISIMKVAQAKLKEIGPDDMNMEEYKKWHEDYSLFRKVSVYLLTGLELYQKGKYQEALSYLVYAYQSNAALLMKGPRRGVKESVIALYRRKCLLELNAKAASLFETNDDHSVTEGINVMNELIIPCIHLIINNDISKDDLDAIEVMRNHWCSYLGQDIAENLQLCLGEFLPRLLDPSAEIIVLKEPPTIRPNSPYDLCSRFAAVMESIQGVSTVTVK
In short: as §1

O=C(CCl)N1CCN(c2nc3ccccc3o2)CC1
log2 ratio of Biotin-Ahx-Ub-VS probe labelling (USP19): -0.702 | log2 ratio of Biotin-Ahx-Ub-VS probe labelling (USP24): -1.3 (active) | log2 ratio of Biotin-Ahx-Ub-VS probe labelling (USP25): -0.53 | log2 ratio of Biotin-Ahx-Ub-VS probe labelling (USP28): -0.6
